The values that follow come from PubChem BioAssay (NCI).

A short description of assay [1]: NCI Yeast Anticancer Drug Screen. Data for the rad50 strain (AID 155).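 Note: 0% = growth of vehicle-only cultures of the same strain.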 Conditions: S. cerevisiae rad50 strain growth inhibition, stronger effect = higher value. A digest of the protocol: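 Genetically altered yeast (DNA repair pathway); compound treatment; growth inhibition vs vehicle ctrl.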
Assay [2] in a line: NCI Yeast Anticancer Drug Screen. Data for the mec2-1 strain (AID 157). Conditions: S. cerevisiae mec2-1 strain, stronger effect = higher value. The method in brief:
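Vehicle-treated cultures served as reference for growth inhibition of compound-exposed mec2-1 yeast.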

Assay [3] in a line: NCI Yeast Anticancer Drug Screen. Data for the sgs1 mgt1 strain (AID 161).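 Note: 0% = growth of cultures given vehicle only.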 Conditions: S. cerevisiae sgs1 mgt1 strain, stronger effect = higher value. A digest of the protocol: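 Genetically altered yeast, compound exposure, growth inhibition relative to vehicle.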
Assay [4] can be described thus: NCI Yeast Anticancer Drug Screen. Data for the cln2 rad14 strain (AID 165).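 Note: 0% = growth equal to vehicle treated cultures.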 Conditions: S. cerevisiae cln2 rad14 strain, stronger effect = higher value. The method in brief:
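Each compound was tested on cln2 rad14 yeast. Inhibition of growth was calculated against vehicle-exposed controls.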

Assay [5] is described as follows: NCI Yeast Anticancer Drug Screen. Data for the bub3 strain (AID 167). Conditions: S. cerevisiae bub3 mutant strain, stronger effect = higher value. A digest of the protocol: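 Yeast carrying a defined mutation is treated with each compound, and growth is compared with that of vehicle-exposed cells to give inhibition.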
The nature of assay [6]: NCI Yeast Anticancer Drug Screen. Data for the mlh1 rad18 strain (AID 175). Conditions: S. cerevisiae mlh1 rad18 strain growth inhibition, stronger effect = higher value. A digest of the protocol:
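Vehicle-treated cultures served as the reference for growth inhibition in a yeast strain carrying DNA damage repair alterations exposed to each compound.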

The mark [7] stands for this setting: at 5.0 µM (retest, dose inferred, filed as 0.5).
[8] abbreviates: at 50.0 µM (retest, dose inferred, filed as 5.0).

Compounds without any hit were thinned out: in the full panel of roughly 79,000, 15% have a hit. A number with no mark means an inactive call. Active and inactive are the calls of the source. Cut-off read from the data, not from the text of the source: active = growth inhibition above about 70%; inactive = the rest.

In the case of `C=CC[P+](CC[P+](CC=C)(c1ccccc1)c1ccccc1)(c1ccccc1)c1ccccc1`, the growth inhibition is -2% in assay [1] (setting [7]); -3% in assay [1] (setting [8]); 2.6% in assay [1] (at 50.0 µM); -1% in assay [2] (setting [7]); -4% in assay [2] (setting [8]); -0.25% in assay [2] (at 50.0 µM). Besides, the growth inhibition in assay [3] (setting [7]) is -2%; in assay [3] (setting [8]), 1%; in assay [3] (at 50.0 µM) it was 16.6%; in assay [4] (setting [7]) it was -5%; in assay [4] (setting [8]), -10%; in assay [4] (at 50.0 µM), -31.6%. Further, the growth inhibition in assay [5] (setting [7]) is -3%; in assay [5] (setting [8]) it was -3%; in assay [5] (at 50.0 µM) it was 6.8%; in assay [6] (setting [7]), 1%; in assay [6] (setting [8]) it was -1%; in assay [6] (at 50.0 µM), 52.2%.

As for `CS(=O)(=O)c1cc(=O)c2ccccc2s1`, the growth inhibition in assay [1] (setting [7]) is 6%; in assay [1] (setting [8]), 99% (active); in assay [1] (at 50.0 µM) it was 97.2% (active); in assay [2] (setting [7]) it was 23%; in assay [2] (setting [8]) it was 99% (active); in assay [2] (at 50.0 µM) it was 96.6% (active). Moreover, the growth inhibition in assay [3] (setting [7]) is 21%; in assay [3] (setting [8]), 99% (active); in assay [3] (at 50.0 µM), 97.5% (active); in assay [4] (setting [7]), 10%; in assay [4] (setting [8]), 99% (active); in assay [4] (at 50.0 µM) it was 84.7% (active). The growth inhibition in assay [5] (setting [7]) is -3%; in assay [5] (setting [8]) it was 100% (active); in assay [5] (at 50.0 µM) it was 31.6%; in assay [6] (setting [7]) it was 17%; in assay [6] (setting [8]), 99% (active); in assay [6] (at 50.0 µM), 97.8% (active).

As for `C=CCc1cccc(/C=N\N=C(/N)NO)c1O`, the growth inhibition is -1% in assay [1] (setting [7]); 26% in assay [1] (setting [8]); 43.5% in assay [1] (at 50.0 µM); 2% in assay [2] (setting [7]); 35% in assay [2] (setting [8]); 84.5% (active) in assay [2] (at 50.0 µM). The growth inhibition in assay [3] (setting [7]) was 3%; in assay [3] (setting [8]), 59%; in assay [3] (at 50.0 µM), 41.1%; in assay [4] (setting [7]) it was -6%; in assay [4] (setting [8]), 26%; in assay [4] (at 50.0 µM) it was 48.6%. Moreover, the growth inhibition was -4% in assay [5] (setting [7]); 8% in assay [5] (setting [8]); 70% (active) in assay [5] (at 50.0 µM); -2% in assay [6] (setting [7]); 42% in assay [6] (setting [8]); 83.2% (active) in assay [6] (at 50.0 µM).

For `CCOC(=O)/N=C(\N)SCc1ccccc1`, the growth inhibition in assay [1] (setting [7]) is 21%; in assay [1] (setting [8]) it was 3%; in assay [1] (at 50.0 µM) it was 10.9%; in assay [2] (setting [7]), -4%; in assay [2] (setting [8]), -6%; in assay [2] (at 50.0 µM), 1.05%. Moreover, the growth inhibition in assay [3] (setting [7]) is 13%; in assay [3] (setting [8]), -8%; in assay [3] (at 50.0 µM) it was -12.8%; in assay [4] (setting [7]), -7%; in assay [4] (setting [8]), -8%; in assay [4] (at 50.0 µM), -6.25%. For the same molecule, the growth inhibition was 0% in assay [5] (setting [7]); -7% in assay [5] (setting [8]); 49.5% in assay [5] (at 50.0 µM); -3% in assay [6] (setting [7]); -2% in assay [6] (setting [8]); -5.95% in assay [6] (at 50.0 µM).

As to `CC1C(CCC(=O)O)OC2CC3C4CCC5CC(O)CCC5(C)C4CCC3(C)C21` (configuration not stated), the growth inhibition in assay [1] (setting [7]) was 4%; in assay [1] (setting [8]), 56%; in assay [1] (at 50.0 µM), 82.3% (active); in assay [2] (setting [7]), 7%; in assay [2] (setting [8]) it was 96% (active); in assay [2] (at 50.0 µM) it was 90% (active). Besides, the growth inhibition in assay [3] (setting [7]) was 22%; in assay [3] (setting [8]), 89% (active); in assay [3] (at 50.0 µM), 95.5% (active); in assay [4] (setting [7]), 8%; in assay [4] (setting [8]), 90% (active); in assay [4] (at 50.0 µM), 93.7% (active). The growth inhibition was 4% in assay [5] (setting [7]); 66% in assay [5] (setting [8]); 86.4% (active) in assay [5] (at 50.0 µM); 16% in assay [6] (setting [7]); 91% (active) in assay [6] (setting [8]); 85.3% (active) in assay [6] (at 50.0 µM).

On to `Fc1ccc(CSC(=S)Nc2ccc(F)cc2)cc1`, for which the growth inhibition in assay [1] (setting [7]) is 5%; in assay [1] (setting [8]), 29%; in assay [1] (at 50.0 µM), 69.5%; in assay [2] (setting [7]), 0%; in assay [2] (setting [8]) it was 16%; in assay [2] (at 50.0 µM), 47.6%. The growth inhibition is 2% in assay [3] (setting [7]); 29% in assay [3] (setting [8]); 68.3% in assay [3] (at 50.0 µM); -9% in assay [4] (setting [7]); -4% in assay [4] (setting [8]); 32.5% in assay [4] (at 50.0 µM). The growth inhibition was -6% in assay [5] (setting [7]); 8% in assay [5] (setting [8]); 27.6% in assay [5] (at 50.0 µM); -3% in assay [6] (setting [7]); 19% in assay [6] (setting [8]); 78.7% (active) in assay [6] (at 50.0 µM).

Take `COc1cccc(=O)cc1`: the growth inhibition in assay [1] (setting [7]) was 5%; in assay [1] (setting [8]), 86% (active); in assay [1] (at 50.0 µM), 83.3% (active); in assay [2] (setting [7]), 12%; in assay [2] (setting [8]) it was 51%; in assay [2] (at 50.0 µM), 26.4%. Further, the growth inhibition in assay [3] (setting [7]) is 11%; in assay [3] (setting [8]), 83% (active); in assay [3] (at 50.0 µM) it was 93.5% (active); in assay [4] (setting [7]), 7%; in assay [4] (setting [8]), 32%; in assay [4] (at 50.0 µM), 19.4%. Further, the growth inhibition in assay [5] (setting [7]) was 3%; in assay [5] (setting [8]) it was 85% (active); in assay [5] (at 50.0 µM), 92.9% (active); in assay [6] (setting [7]) it was 3%; in assay [6] (setting [8]) it was 94% (active); in assay [6] (at 50.0 µM), 76.4% (active).

As to `CN(C)CC(CN(C)C)C(=O)c1ccc(Oc2ccc(Cl)cc2)cc1`, the growth inhibition was 72% (active) in assay [1] (setting [7]); 98% (active) in assay [1] (setting [8]); 7.8% in assay [1] (at 50.0 µM); 60% in assay [2] (setting [7]); 99% (active) in assay [2] (setting [8]); 52.3% in assay [2] (at 50.0 µM). Besides, the growth inhibition in assay [3] (setting [7]) is 85% (active); in assay [3] (setting [8]), 99% (active); in assay [3] (at 50.0 µM) it was 50.9%; in assay [4] (setting [7]) it was 36%; in assay [4] (setting [8]) it was 98% (active); in assay [4] (at 50.0 µM), 5.15%. Moreover, the growth inhibition in assay [5] (setting [7]) is 72% (active); in assay [5] (setting [8]), 99% (active); in assay [5] (at 50.0 µM) it was 51.6%; in assay [6] (setting [7]) it was 92% (active); in assay [6] (setting [8]) it was 98% (active); in assay [6] (at 50.0 µM), 6.95%.

On to `O=C1C/C(=C\c2ccccc2)C(=O)c2ccccc2N1`, for which the growth inhibition in assay [1] (setting [7]) was 0%; in assay [1] (setting [8]), 20%; in assay [1] (at 50.0 µM), 57.8%; in assay [2] (setting [7]), -3%; in assay [2] (setting [8]) it was 16%; in assay [2] (at 50.0 µM) it was 41.8%. The growth inhibition was -9% in assay [3] (setting [7]); 27% in assay [3] (setting [8]); 76% (active) in assay [3] (at 50.0 µM); 1% in assay [4] (setting [7]); 6% in assay [4] (setting [8]); 33.6% in assay [4] (at 50.0 µM). Moreover, the growth inhibition in assay [5] (setting [7]) is -23%; in assay [5] (setting [8]), 19%; in assay [5] (at 50.0 µM), 67%; in assay [6] (setting [7]), -18%; in assay [6] (setting [8]), 18%; in assay [6] (at 50.0 µM), 60.5%.
